Measured values from the supplement of paper PMC9262897, “Low-cost anti-mycobacterial drug discovery using engineered E. coli” (Nature Communications, 2022).
Counter-ions that a name gives are not always drawn. ± gives the standard deviation of the averaged measurements.

Legend:
Test in all cases: growth (OD600 after 10 h); higher = more growth (less inhibition)
[1] = test system: E. coli TESEC Alr+ wild-type control; conditions: compound 0.1 mM; raw OD600 reference: median of DMSO wells 0.241, cell-free background 0.041
Experimental: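 TESEC Mtb Alr E. coli, or the Alr+ wild-type control, in 384-well plates with Prestwick library compounds at 0.1 mM and 1% DMSO, across arabinose induction levels of 1E3 to 1E7 nM. Growth is read as OD600 after 10 h at 37 °C in triplicate biological replicates.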

E. coli TESEC Mtb Asd = conditions: compound 0.1 mM
Experimental: (§1)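 TESEC E. coli strains in which the native enzyme is deleted and replaced by arabinose-inducible Mtb Asd, DapB, CysH or TrpD, each grown in its selective medium. Strains were screened against the Prestwick library at 0.1 mM and 1% DMSO in 384-well format at low and high arabinose induction. Growth is read as OD600 after 10 h in triplicate.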

E. coli TESEC Mtb DapB = conditions: compound 0.1 mM
Experimental: as §1

E. coli TESEC Mtb Alr = conditions: compound 0.1 mM
Experimental: (§2)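 TESEC Mtb Alr E. coli (ΔaraC ΔtolC ΔentC Δalr ΔdadX, arabinose-inducible Mtb Alr) or the Alr+ wild-type control strain, grown in defined M9-fructose medium without D-alanine in 96-well plates with Prestwick library compounds at 0.1 mM and 1% DMSO. Low Alr induction is 0.1 µM arabinose and high induction is 10 mM arabinose.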

[2] = test system: E. coli TESEC Alr+ wild-type control; conditions: compound 0.1 mM; raw OD600 reference: median of DMSO wells 0.49, cell-free background 0.052
Experimental: as §2

[3] = arabinose induction (level): High, raw OD600 reference: median of DMSO wells 0.331, cell-free background 0.041
[4] = arabinose induction (level): Low, raw OD600 reference: median of DMSO wells 0.417, cell-free background 0.041
[5] = arabinose induction (level): High, raw OD600 reference: median of DMSO wells […], cell-free background 0.041
[6] = arabinose induction (level): Low, raw OD600 reference: median of DMSO wells 0.227, cell-free background 0.041
[7] = arabinose 100 nM, raw OD600 reference: median of DMSO wells 0.413, cell-free background 0.052
[8] = arabinose 10000000 nM, raw OD600 reference: median of DMSO wells […], cell-free background 0.052

Compound	growth [1]	growth (E. coli TESEC Mtb Asd; [3])	growth (E. coli TESEC Mtb Asd; [4])	growth (E. coli TESEC Mtb DapB; [5])	growth (E. coli TESEC Mtb DapB; [6])	growth (E. coli TESEC Mtb Alr; [7])	growth (E. coli TESEC Mtb Alr; [8])	growth [2]
CO[C@H]1C[C@H](O[C@H]2[C@H](C)[C@@H](O[C@@H]3O[C@H](C)C[C@H](N(C)C)[C@H]3OC(C)=O)[C@@H](C)C[C@@]3(CO3)C(=O)[C@H](C)[C@@H](OC(C)=O)[C@@H](C)[C@@H](C)OC(=O)[C@@H]2C)O[C@@H](C)[C@@H]1OC(C)=O [Troleandomycin]	0.0738 ± 0.00081	0.15 ± 0.012	0.145 ± 0.0075	0.165 ± 0.0054	0.156 ± 0.0093	0.112 ± 0.02	0.0707 ± 0.017	
OCCOCCN1CCN(C2=Nc3ccccc3Sc3ccccc32)CC1 [Quetiapine hemifumarate]	0.158 ± 0.01	0.162 ± 0.024	0.361 ± 0.016			0.396 ± 0.0062	0.289 ± 0.0089	0.486 ± 0.019
COCCc1ccc(OCC(O)CNC(C)C)cc1 (racemic) [Metoprolol-(+,-) (+)-tartrate salt]	0.225 ± 0.0047	0.311 ± 0.028	0.466 ± 0.038	0.214 ± 0.031	0.236 ± 0.0073	0.399 ± 0.008	0.3498 ± 0.0028	
CC(C(=O)O)c1ccc2c(c1)Cc1cccnc1O2 (centres undefined) [Pranoprofen]	0.238 ± 0.0049	0.315 ± 0.03	0.367 ± 0.0097	0.192 ± 0.008	0.198 ± 0.013	0.415 ± 0.0046	0.316 ± 0.012	
COC(=O)C1=C(C)NC(C)=C(C(=O)OCCN(C)Cc2ccccc2)C1c1cccc([N+](=O)[O-])c1 (centres undefined) [Nicardipine hydrochloride]	0.0481 ± 0.0012	0.054 ± 0.0024	0.0558 ± 0.0072	0.107 ± 0.079	0.0547 ± 0.0015	0.3938 ± 0.0022	0.0545 ± 0.0036	
Cc1cc(N)c2ccccc2[n+]1CCCCCCCCCC[n+]1c(C)cc(N)c2ccccc21 [Dequalinium dichloride]	0.048 ± 0.0004	0.0691 ± 0.0051	0.0634 ± 0.006			0.0979 ± 0.005	0.0648 ± 0.0024	0.0513 ± 0.0018
Oc1ncnc2[nH]ncc12 [Allopurinol]	0.234 ± 0.0068	0.449 ± 0.032	0.435 ± 0.038	0.216 ± 0.019	0.234 ± 0.016	0.41 ± 0.013	0.34 ± 0.015	
Cc1nnc(SCC2=C(C(=O)O)N3C(=O)[C@@H](NC(=O)Cn4cnnn4)[C@H]3SC2)s1 [Cefazolin sodium salt]	0.286 ± 0.013	0.313 ± 0.07	0.428 ± 0.0098			0.328 ± 0.015	0.363 ± 0.0051	
NC(=O)OCC(COC(N)=O)c1ccccc1 [Felbamate]	0.24 ± 0.0061	0.423 ± 0.044	0.316 ± 0.031	0.224 ± 0.0049	0.212 ± 0.0076	0.405 ± 0.011	0.369 ± 0.025	
O=C(O)CCC(=O)c1ccc(-c2ccccc2)cc1 [Fenbufen]	0.201 ± 0.0054	0.25 ± 0.049	0.286 ± 0.047			0.399 ± 0.013	0.235 ± 0.007	
S=c1[nH]cnc2nc[nH]c12 [Mercaptopurine]	0.062 ± 0.002	0.176 ± 0.021	0.167 ± 0.01	0.202 ± 0.01	0.211 ± 0.004	0.334 ± 0.017	0.113 ± 0.01	
CN(C)CCCO[C@@H]1[C@H]2OC(C)(C)O[C@H]2O[C@@H]1[C@H](O)CO [Amiprilose hydrochloride]	0.23 ± 0.012	0.411 ± 0.073	0.385 ± 0.076			0.405 ± 0.013	0.337 ± 0.022	0.613 ± 0.04
COC(=O)C1=C(C)NC(C)=C(C(=O)OCC(C)C)C1c1ccccc1[N+](=O)[O-] (centres undefined) [Nisoldipine]	0.0411 ± 0.00044	0.0578 ± 0.0013	0.0593 ± 0.0039	0.122 ± 0.0061	0.114 ± 0.0044	0.386 ± 0.0062	0.223 ± 0.012	
